Results filed as inconclusive are left out. Where a call stands in place of a potency, no number is given. The source made the active and inactive calls. Calls follow the shape of the full dose curve.
Target: Beta-2 adrenergic receptor (Homo sapiens) (UniProt P07550)
Experiment: Adrenergic beta2 receptor (ADRB2) small molecule agonists, cell-based qHTS assay (AID 1963593)
Outline: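 CHO cells stably over-expressing ADRB2 were plated overnight at 37C, then dosed with compounds plus a stimulation mix containing 100uM IBMX and 25uM Ro-20-1724 for 0.5hr at room temperature. cAMP was measured by HTRF competition, 1hr.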
Potency is read from the fitted curve at half-maximal effect.

Chain of Beta-2 adrenergic receptor (Homo sapiens) (P07550 whole entry, looked up): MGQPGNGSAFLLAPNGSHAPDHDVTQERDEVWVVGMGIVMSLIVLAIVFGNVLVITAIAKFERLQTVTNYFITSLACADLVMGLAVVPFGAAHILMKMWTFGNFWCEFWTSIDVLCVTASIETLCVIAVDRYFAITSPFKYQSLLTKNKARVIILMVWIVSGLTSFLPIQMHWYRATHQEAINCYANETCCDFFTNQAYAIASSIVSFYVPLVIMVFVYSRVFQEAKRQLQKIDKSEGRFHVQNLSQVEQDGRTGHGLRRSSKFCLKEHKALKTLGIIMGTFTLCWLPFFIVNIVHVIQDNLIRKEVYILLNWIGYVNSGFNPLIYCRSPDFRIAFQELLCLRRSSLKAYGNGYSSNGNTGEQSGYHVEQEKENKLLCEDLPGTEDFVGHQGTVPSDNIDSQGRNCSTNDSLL

Row | Structure (SMILES) | Potency
1 | CC(Br)C(=O)O (configuration not stated) | inactive
2 | [O-][Cl+2]([O-])O | inactive
3 | CC1(C)CC(=O)CC(C)(C)N1[O] | inactive
4 | COS(=O)(=O)OC | inactive
5 | C=CC(=O)OCCCCCC(C)C | inactive
6 | ClCCN1CCCC1 | inactive
7 | CC(O)CN(CC(C)O)CC(C)O (configuration not stated) | inactive
8 | c1ccc2c(c1)sc1ccccc12 | inactive
9 | Cc1cc(Cl)ccc1OC(C)C(=O)O (configuration not stated) | inactive
10 | O=C(CCN1CC1)OCC(CO)(COC(=O)CCN1CC1)COC(=O)CCN1CC1 | inactive
11 | O=C(O)c1ccccn1 | inactive
12 | CNC(=O)Oc1c(C(C)(C)C)cc(C)cc1C(C)(C)C | inactive
13 | NCC(O)c1ccc(O)cc1 (configuration not stated) | inactive
14 | N#CC(c1ccccc1)c1ccccc1 | inactive
15 | OCCSSCCO | inactive
16 | C=CC(C)=O | inactive
17 | c1ccc(C2CO2)cc1 (configuration not stated) | inactive
18 | CCN(N=O)C(N)=O | inactive
19 | CC(Oc1ccc(Cl)cc1Cl)C(=O)O (configuration not stated) | inactive
20 | O=C(NCO)NCO | inactive
21 | CCC(=O)O[C@@H]1C=C2CCC3C(CCC4(C)C3CC[C@@H]4OC(=O)CC)C2CC1 (some centres not stated) | inactive

Row | Structure (SMILES) | Potency
22 | C#C[C@]1(O)CC[C@H]2[C@@H]3CCC4=CC(=O)CC[C@]4(C)[C@H]3CC[C@@]21C | inactive
23 | O=C(O)c1ccc(=O)[nH]c1 | inactive
24 | C[C@]12CC[C@H]3[C@@H](CCC4=CC(=O)CC[C@@H]43)[C@@H]1CC[C@@H]2O | inactive
25 | CC(C)c1cccc(C(C)C)c1O | inactive
26 | [N-]=[N+]=CC(=O)OC[C@H](N)C(=O)O | inactive
27 | O=[N+]([O-])c1cc([As](=O)(O)O)ccc1O | inactive
28 | O=P1(N(CCCl)CCCl)NCCCO1 (configuration not stated) | inactive
29 | COc1ccc(C(CN(C)C)C2(O)CCCCC2)cc1 (configuration not stated) | inactive
30 | C=CCc1ccc2c(c1)OCO2 | inactive
31 | O=S(=O)(c1ccc(O)cc1)c1ccc(O)cc1 | inactive
32 | C[C@]12CCC(=O)C=C1CC[C@@H]1[C@@H]2CC[C@@]2(C)[C@H]1CC[C@]2(C)O | inactive
33 | O=C(O)CCCc1ccc(N(CCCl)CCCl)cc1 | inactive
34 | Nc1ccc(Cc2ccc(N)cc2)cc1 | inactive
35 | NC(=O)CN1CCCC1=O | inactive
36 | C=CC(N)=O | inactive
37 | Cc1cc(Cl)ccc1N=CN(C)C | inactive
38 | O=C(O)C(Cl)(Cl)Cl | inactive
39 | COCCC#N | inactive
40 | C#CCOS(=O)OC1CCCCC1Oc1ccc(C(C)(C)C)cc1 (configuration not stated) | inactive
41 | CCCCc1c(C)nc(NCC)[nH]c1=O | inactive
42 | Nc1nc(N)nc(Cl)n1 | inactive

Row | Structure (SMILES) | Potency
43 | CSc1nc(NC(C)C)nc(NC(C)C)n1 | inactive
44 | CC(C(=O)c1ccccc1)N(C)C (configuration not stated) | inactive
45 | Nc1ccncc1 | inactive
46 | CCCC[n+]1cccc(C)c1 | inactive
47 | CCC(C)(C)c1ccc(O)cc1 | inactive
48 | CC1(C)[C@H](C(=O)O[C@H](C#N)c2cccc(Oc3ccccc3)c2)[C@@H]1/C=C(\Cl)C(F)(F)F | inactive
49 | CC(=O)CC(c1ccc(Cl)cc1)c1c(O)c2ccccc2oc1=O (configuration not stated) | inactive
50 | ClC1=C(Cl)[C@]2(Cl)[C@@H]3[C@@H](Cl)[C@H](Cl)C[C@@H]3[C@@]1(Cl)C2(Cl)Cl | inactive
51 | c1ccc(-c2ccccc2)cc1 | inactive
52 | CC(C)=CC1C(C(=O)OCc2cccc(Oc3ccccc3)c2)C1(C)C (configuration not stated) | inactive
53 | COc1c(C(C)(C)C)cc([N+](=O)[O-])c(C)c1[N+](=O)[O-] | inactive
54 | N[C@@H](Cc1ccc(N(CCCl)CCCl)cc1)C(=O)O | inactive
55 | Oc1c(Cl)c(Cl)c(Cl)c(Cl)c1Cl | inactive
56 | O=P(OCCCl)(OCCCl)OCCCl | inactive
57 | CCCCCCCCCCCCCC[P+](CCCCCC)(CCCCCC)CCCCCC | inactive
58 | CC(=O)[O][Hg][c]1ccccc1 | 4.73 µM (active)
59 | CCN(CC)C(=O)C(C)Oc1cccc2ccccc12 (configuration not stated) | inactive
60 | CCCCCCCCCBr | inactive
61 | CCCCC(CC)CO[N+](=O)[O-] (configuration not stated) | inactive
62 | N#Cc1ccccn1 | inactive
